The list is not random: actives were taken first. Their share in the collection is about 8.3%.
HCMV inh: human cytomegalovirus inhibition; activity change, negative = inhibition, % at 57.5 µM; hit rate 4.5% among 410,000; HFF cells, HCMV-luciferase reporter, 72 h; stronger effect = lower value; in the data active = activity change below about -60%; inconclusive = no clear call, values can overlap the other calls; inactive = above about -39%
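After 16 h attachment at 37C, HFF cells received test compound and HCMV-luciferase (1 PFU/cell); reporter luminescence read 72 h later, data normalized against buffer-only and known inhibitor Salinomycin.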
HCV inhibitor: inhibitors of hepatitis C virus infection; Huh7.5.1 HCVcc-Cre infection, luciferase reporter, 44 h; Potency, µM (highest dose often 41.8 µM), without a hit: at the top dose activity change, negative = inhibition, actives largely listed as inhibitors; hit rate 3.4% among 340,000; also: potency is read from the fitted curve at half-maximal effect
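HCVcc-Cre virus at an moi near 0.5 was added right after compound to cells cultured 4 h from seeding (1,000 cells/well). Luciferase activity was determined 44 h later, 15 min after substrate addition at RT.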
LASV entry inh: Lassa virus entry inhibition. Lassa virus pseudotype entry inhibition, cell reporter. AID 540256. hit rate 1.2% among 300,000. Potency, µM (titrated, usually from 37.9 µM), without a hit: top-dose activity change, negative = inhibition, usual class: inhibitors; calls by dose curve; tested in HEK293 cells; also: potency is read from the fitted curve at half-maximal effect; nearly all actives have a fitted effect of over 50% in size
MARV entry inh: blocks Marburg virus binding to or entry into cells; hit rate 1.8% among 300,000; Potency, µM (top dose mostly 37.8 µM), without a hit: at the highest dose activity change, negative = inhibition, actives largely listed as inhibitors; Marburg virus pseudotyped entry inhibition, cell reporter; calls by dose curve; tested in HEK293 cells; also: potency is read from the fitted curve at half-maximal effect
FBPA Giardia inh: Giardia lamblia aldolase inhibition; A8B2U2; purified Giardia FBPA; Potency, µM (series often up to 59.6 µM), for the others: top-dose activity, negative = inhibition, most hits filed as inhibitors; hit rate 0.71% among 290,000; AID 2451; also: potency is read from the fitted curve at half-maximal effect; nearly all actives have a fitted effect of over 55% in size
Target sequence (A8B2U2 whole entry, looked up): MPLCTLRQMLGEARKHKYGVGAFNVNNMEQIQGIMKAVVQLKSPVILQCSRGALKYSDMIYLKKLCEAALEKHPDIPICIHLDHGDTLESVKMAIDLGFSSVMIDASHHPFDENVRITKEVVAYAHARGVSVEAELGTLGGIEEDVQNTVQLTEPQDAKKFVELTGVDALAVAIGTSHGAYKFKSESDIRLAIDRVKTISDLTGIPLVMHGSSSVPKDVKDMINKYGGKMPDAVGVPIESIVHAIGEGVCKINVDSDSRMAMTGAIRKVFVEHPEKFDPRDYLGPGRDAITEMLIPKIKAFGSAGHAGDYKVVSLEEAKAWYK
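40 nM FBPA preincubated 10 min at RT with compound (up to 57.5 uM final), then substrate plus GAPDH/TPI/NAD/arsenate coupling and diaphorase/resazurin added. Fluorescence read after 20 min at RT, 525/598 nm.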
FMDV inh: blocks foot and mouth disease virus; FMDV antiviral cell-based qHTS; Potency, µM (series often up to 57.9 µM), without a hit: at the highest dose activity change, negative = inhibition, usual class: inhibitors; hit rate 1.2% among 410,000; AID 1159524; calls by dose curve; tested in HEK293T cells; also: read-out not given here; potency is read from the fitted curve at half-maximal effect; nearly all actives have a fitted effect of over 45% in size
* = called active by the depositor; ? = inconclusive; · = no result given; [ ] = another dose, or the depositor's remark. Unless noted, calls follow the shape of the dose curve; as a rule, active = well fitted curve in the direction sought with a large enough effect; inconclusive = small, poorly fitted or top-dose-only effect, or another doubt; inactive = no such curve, though single readings can be large; an effect the other way counts as inactive or inconclusive. % is scaled to controls: 0 for no effect and ±100 for the full control effect.

SMILES	HCMV inh	HCV inhibitor	LASV entry inh	MARV entry inh	FBPA Giardia inh	FMDV inh
CCN1CCS/C1=C/C=C/C1=[N+](CC)CCS1	·	·	?	2.5µM*	6%	?
CCN(CC)c1ccc(-c2n[nH]c(=S)n2-c2ccccc2)cc1	67	11µM*	?	-6%[46.1 µM]	11%	?
COc1cccc(-c2ccc3ncnc(NCc4ccccc4)c3c2)c1	·	·	·	·	-8%	?
CCCn1c2c(c(O)c(C(=O)Nc3ccc(OC)cc3)c1=O)CCCC2	-11	11µM*	-1%	-5%	-1%	0%
CC(=O)NC1C(O)C[C@@](O)(C(=O)O)OC1[C@@H](O)C(O)CO (stereo partly drawn)	·	·	·	·	1%	2%
Cc1ccccc1C(=O)N1CCC(C(=O)N2CCN(Cc3ccc4c(c3)OCO4)CC2)CC1	-102*	-10%	11%	-16%	·	?
O=C(Cc1ccc(Br)cc1)Nc1cccc(S(=O)(=O)N2CCCCC2)c1	-1	·	·	·	·	-3%
Nc1ccc(Nc2ccccc2N)cc1	18	11µM*	?	-23%	?	1%
COc1cccc(NC(=O)CSC2=Nc3ccccc3N=C(c3ccc(F)cc3)C2)c1	?	·	-11%[46.1 µM]	·	·	-30%
O=C(COC(=O)c1ccccc1Cc1ccccc1)Nc1ccc(SC(F)F)cc1	45	?	?	?	-5%	27%
COc1ccc(CN(C)C(=O)c2cccc(S(=O)(=O)N3CCN(c4ccccc4)CC3)c2)c(OC)c1OC	-70*	8.9µM*	?	?	·	?
Cn1c(=O)c2c(nc(SCCN3CCOCC3)n2Cc2ccccc2)n(C)c1=O	-11	-5%	-11%	1.1µM*	0%	-23%
COc1cc(NC(=S)N(C)C)c(OC)cc1Cl	?	12%	18%[46.1 µM]	-3%[46.1 µM]	-5%	-2%
Cc1cc(C(=O)Nc2c(C)nc3ccccn3c2=O)ccc1[N+](=O)[O-]	14	·	10%[46.1 µM]	·	·	-11%
Cc1cccc(C)c1NC(=O)c1cc(S(=O)(=O)N2CCc3ccccc32)cn1C	25	-14%	·	·	11%	-5%
Cc1ccc(-n2nc(C)c(NC(=O)CCl)c2C)cc1	-101*	?	10µM*	?	2%	-25%
COc1ccc(CN(C)C(=O)c2cccc(S(=O)(=O)N3CCCc4ccccc43)c2)c(OC)c1OC	-12	11µM*	·	·	·	?
CC(=O)/C(=N\Nc1ccc(Cl)cc1Cl)Sc1nnc(-c2ccccc2)n1-c1ccccc1	9	?	-2%	26%	-3%	-17%
COc1ccc(OCC(=O)Nc2ccc(N3CCN(C(=O)c4ccco4)CC3)cc2)cc1	?	-12%	14%	?	6%	-6%
CCN(CC)CCC(C)OC(c1ccccc1)c1ccccc1 (stereo not drawn)	-23	6%	·	·	-9%	-19%
CCOc1cc(C=C2C(=O)NC(=O)NC2=O)cc([N+](=O)[O-])c1O	-28	·	·	·	?	·
Cc1nc2ccccc2n1CC(=O)NC1CCCC1	-4	?	-2%	-8%[46.1 µM]	-1%	-9%
O=C(Cn1c(=O)oc2ccccc21)Nc1nc(-c2ccc(Br)cc2)cs1	-61*	7%	?	?	-3%	-24%
COc1cc(CNC(=O)c2cccc(COc3ccc(Cl)cc3)c2)cc(OC)c1	-16	7.9µM*	?	?	1%	-81%
C/C=C/C(=O)N1c2ccc(C)cc2C(C)=CC1(C)C	-12	-2%	·	·	12%	-20%
SMILES	HCMV inh	HCV inhibitor	LASV entry inh	MARV entry inh	FBPA Giardia inh	FMDV inh
CCN(CC(=O)NCc1cccs1)C(=O)Cc1ccc(Cl)c(Cl)c1	-27	3%	-4%[46.1 µM]	-11%[46.1 µM]	·	-11%
Cc1ccc(OCC(=O)N2CCN(Cc3ccc4c(c3)OCO4)CC2)cc1C	-23	-27%	-1%	-17%	0%	-2%
O=[N+]([O-])c1ccc(NC(c2ccccc2)c2ccc3cccnc3c2O)cc1 (stereo not drawn)	-97*	?	?	1.4µM*	·	9%
COc1ccc(-c2ccc3c(c2)N(C(C)C)C(=O)COC3)cc1	-8	·	·	·	·	·
c1ccc(C2CCC(N3CCN(c4ccccc4)CC3)CC2)cc1 (stereo not drawn)	·	?	2.8µM*	?	?	-16%
Cc1ccccc1-c1cc(C(=O)NCc2cccc(C(F)(F)F)c2)n(CC2CC(c3cccnc3)=NO2)n1 (stereo not drawn)	-13	8.9µM*	·	·	·	61%
CCOC(=O)c1ccc(N2C(=O)c3n[nH]c(-c4ccco4)c3C2c2ccc(C)cc2)cc1 (stereo not drawn)	-103*	·	?	?	·	32µM*
COc1ccccc1NC(=O)c1ccc(NC(=O)COC(=O)C2(C)CC2(Cl)Cl)cc1 (stereo not drawn)	-13	-10%	-18%	-32%	-6%	35µM*
O=c1[nH]nc(SCCS(=O)(=O)c2ccc(F)cc2)n1-c1ccccc1	-79*	-12%	-24%	-25%	0%	?
Cc1cc(=O)[nH]c(SCC(=O)Nc2ccc(F)cc2)c1C#N	-9	18%	?	3%[46.1 µM]	11%	-30%
CCC1CCc2nc3sc(C(=O)Nc4ccc(C)cc4)c(N)c3cc2C1 (stereo not drawn)	-1	·	1%[46.1 µM]	2%[46.1 µM]	·	3%
Cc1cccc(COCC(Cc2ccccc2)N2CCN(C(=O)c3cccc(Cl)c3)CCC2=O)c1 (stereo not drawn)	3	?	5.2µM*	-13%	0%	-7%
O=C(CCc1ccccc1)NC(c1cccs1)c1cc(Cl)c2cccnc2c1O (stereo not drawn)	-102*	1µM*	2.8µM*	?	14%	-26%
CC(=O)N/C(N)=N/c1nc2cc([N+](=O)[O-])ccc2o1	-66*	1%	?	?	-10%	51%
CC(=O)c1ccc(-n2cc(-c3ccc(C(C)(C)C)cc3)[n+]3c2SCCC3)cc1	-98*	-3%	?	?	-1%	?
CN(Cc1cccs1)C(=O)COc1ccc(-c2nnco2)cc1	-100*	6%	13%	2%	-2%	26%
O=C(COC(=O)c1n[nH]c2ccccc12)Nc1cccc(S(=O)(=O)N2CCOCC2)c1	-22	-18%	8%	-13%[46.1 µM]	-2%	0%
CC1=NN(c2ccccc2)C(=O)/C1=C\C=C1/N(C)c2ccccc2C1(C)C	-38	?	?	11µM*	-15%	-22%
O=[N+]([O-])c1cc2no[n+]([O-])c2cc1N1CCCCC1	-63*	?	-17%	2%	·	32µM*
Cc1ccc(C(=O)Nc2ccc(S(=O)(=O)N3CCCC3)cc2)o1	17	-3%	-6%	1%	·	0%
CCOC(=O)c1ccc(NC(=O)Cn2cc(C(=O)c3ccc(Cl)cc3)c(=O)c3ccc(C)nc32)cc1	?	·	20%[46.1 µM]	·	·	-9%
O=C(c1ccc(Cl)c(S(=O)(=O)N2CCCCCC2)c1)N1CCCCC1	9	-12%	·	·	·	7%
CCN(CC)CC#CCC(O)(c1ccccc1)c1ccccc1	-2	?	-28%	?	4%	-16%
O=C(c1cc(C2CC2)nn1-c1ccccc1)N1CCN(S(=O)(=O)c2ccccc2)CC1	?	?	?	-26%	·	-12%
